Laboratory results: PubChem BioAssay (EPA / NIEHS)
Where “and” joins values, the source holds several entries; their conditions need not be identical. Equal values may be shown once. Some compounds were tested as several samples or in several runs, with calls that do not always agree. Calls of active or inactive are those of the source. How the source made its calls: active means hit-call score of the fitted dose curve at least 0.9, where 1 is the maximum; inactive means score below 0.9.

Experiment: BSK_LPS_SRB: Viability Assessment in the BioMAP Diversity Plus: LPS Assay (AID 2283079);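 further: fitted in both directions against DMSO so loss or gain of signal counts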
Settings: primary human HUVEC with PBMC
Procedure: BSK_LPS is a cell-based, multiplexed-readout assay that uses umbilical vein endothelium and peripheral blood mononuclear cells, a human vascular primary cell co-culture, with measurements taken at 24 hours after chemical dosing in a 96-well plate.BSK_LPS_SRB is an assay component measured in the BSK_LPS assay. It measures 0.1% sulforhodamine related to cell death using Sulforhodamine staining technology.Data from the assay component BSK_LPS_SRB was analyzed into 1 assay endpoint. This assay endpoint, BSK_LPS_SRB, was analyzed with bidirectional fitting relative to DMSO as the negative control and baseline of activity. Using a type of viability reporter, gain or loss-of-signal activity can be used to understand changes in the signaling. Furthermore, this assay endpoint can be referred to as a primary readout, because this assay has produced multiple assay endpoints where this one serves a signaling function. To generalize the intended target to other relatable targets, this assay endpoint is annotated to the cell morphology intended target family, where the subfamily is cell conformation.
The levels of cell surface (or secreted, indicated by the prefix "s") biomarker endpoints were measured by ELISA. Overt cytotoxicity to cells in confluent adherent cultures (all systems other than the BT system) was assessed by measuring total protein levels using sulforhodamine B (SRB) staining in parallel cultures at the time of biomarker measurements, indicated as SRB endpoints. For proliferation assays for adherent cell types, individual cell types are cultured at sub-confluence and relative cell numbers quantified by SRB staining at time points optimized for each system (48 h: 3C and CASM3C systems; 72 h: BT and HDF3CGF systems; 96 h: SAg system). SRB was performed by staining cells with 0.1% SRB after fixation with 10% TCA and reading wells at 560 nm.Viability and proliferation of PBMC (T cells) was quantified by Alamar Blue reduction for the SAg and BT systems. For PBMC viability (referred to as PBMC Cytotoxicity within the assay endpoint names), cells were plated (75,000/well in a 96-well plate) and then chemical samples added for 1 h before addition of activators, SEB and TSST-1 (20 ng/mL final concentration each). Cells were incubated for 90 h. Then, Alamar Blue (20 uL/well) (Invitrogen, Cat DAL1100) was added for 6 h, and the plates were read with a fluorescence microplate reader at 546/580 nm (excitation/emission). For PBMC proliferation, cells were plated and activated as above but incubated for only 16 h prior to addition of Alamar Blue. Plates were read after 6 h.

Row | Compound | outcome | AC50
1 | C=CC(=O)OCC(F)(F)C(F)(F)C(F)(F)C(F)(F)C(F)(F)C(F)(F)C(F)(F)F | inactive | 
2 | O=C(O)C(F)(F)C(F)(F)C(F)(F)C(F)(F)C(F)(F)C(F)(F)C(F)(F)C(F)(F)Cl |  | 48.4 µM (active) and 47.2 µM (active)
3 | O=C(O)C(F)(OC(F)(F)C(F)(OC(F)(F)C(F)(F)C(F)(F)F)C(F)(F)F)C(F)(F)F (stereo not given) | inactive | 
4 | CCc1ccc(C(c2ccc(CC)cc2)C(Cl)Cl)cc1 |  | 25.1 µM (active)
5 | OCC(F)(F)C(F)(F)C(F)(F)C(F)(F)C(F)(F)C(F)(F)F | inactive | 
6 | FC(F)(F)C(F)(F)C(F)(F)C(F)(F)CCI | inactive | 
7 | Cc1ccc(S(=O)(=O)OCC(F)(F)C(F)(F)C(F)(F)C(F)(F)C(F)(F)C(F)F)cc1 | inactive | 
8 | CCO[Si](CCC(F)(F)C(F)(F)C(F)(F)C(F)(F)C(F)(F)C(F)(F)F)(OCC)OCC | inactive | 
9 | C=C(C)C(=O)OCCC(F)(F)C(F)(F)C(F)(F)C(F)(F)C(F)(C(F)(F)F)C(F)(F)F | inactive | 
10 | C#C[C@]1(O)CC[C@H]2[C@@H]3CCc4cc(OC)ccc4[C@H]3CC[C@@]21C | inactive | 
11 | CCCCCCCCCCCCCCCC[N+](C)(C)Cc1ccccc1 |  | 5.2 µM (active)
12 | CCCCCCCOC(=O)c1ccccc1C(=O)OCCCCCCC | inactive | 
13 | C=CC(=O)OCC(F)(F)C(F)(F)C(F)(F)C(F)(F)COC(=O)C=C |  | 45.3 µM (active) and 43.4 µM (active)
14 | O=C(O)C(F)(F)C(F)(F)C(F)(F)C(F)(F)F | inactive | 
15 | OCCCC(F)(F)C(F)(F)C(F)(F)F | inactive | 
16 | FC(F)(F)C(F)(F)C(F)(F)C(F)(F)C(F)(F)CCI | inactive | 
17 | CC(CCl)OP(=O)(OC(C)CCl)OC(C)CCl (stereo not given) | inactive | 
18 | O=S(=O)(OCCOC(F)(F)F)C(F)(F)F | inactive | 
19 | FC(F)(F)C(F)(F)C(F)(F)C(F)(F)C(F)(F)C(F)(F)C(F)(F)Br | inactive | 
20 | FC(F)(F)C(F)(F)C(F)(F)C(F)(F)C(F)(F)C(F)(F)C(F)(F)C(F)(F)F | inactive | 

Row | Compound | outcome | AC50
21 | O=C(O)C(F)(OC(F)(F)C(F)(OC(F)(F)C(F)(OC(F)(F)C(F)(F)C(F)(F)F)C(F)(F)F)C(F)(F)F)C(F)(F)F (stereo not given) | inactive | 
22 | CCCCCCOC(=O)c1ccccc1O |  | 43.2 µM (active) and 42.1 µM (active)
23 | O=S(=O)(OCC(F)F)C(F)(F)F | inactive | 
24 | C=CC/C=C/C/C=C/C/C=C/C | inactive | 
25 | O=C(Cl)C(F)(F)C(F)(F)C(F)(F)C(F)(F)C(F)(F)C(F)(F)C(F)(F)C(F)(F)F | inactive | 44.7 µM (active) and 42.3 µM (active)
26 | FC(F)(Br)C(F)(F)C(F)(F)C(F)(F)C(F)(F)C(F)(F)Br | inactive | 
27 | CCc1c(Br)c(Br)c(Br)c(Br)c1Br | inactive | 
28 | O=C(CC(=O)C(F)(F)C(F)(F)F)C(F)(F)F | inactive | 
29 | CC(C)(C)C(=O)CC(=O)C(F)(F)C(F)(F)C(F)(F)F | inactive | 
30 | C=C(C)C(=O)OCC(F)(F)C(F)(F)C(F)(F)C(F)(F)C(F)(F)C(F)(F)C(F)(F)F | inactive | 
31 | O[Si](c1ccccc1)(c1ccccc1)c1ccccc1 |  | 28.6 µM (active)
32 | O=C(O)C=C(C(F)(F)F)C(F)(F)F | inactive | 
33 | FC(F)(F)C(F)(F)C(F)(F)C(F)(F)C(F)(F)C(F)(F)C(F)(F)I | inactive | 
34 | FC(F)(F)C(F)(F)C(F)(F)C(F)(F)C(F)(F)C(F)(F)CC1CO1 (stereo not given) | inactive | 
35 | FC(F)(F)C(F)(F)CNCC(F)(F)C(F)(F)F | inactive | 
36 | FC(F)(F)C(F)(F)C(F)(F)C(F)(F)C(F)(F)C(F)(F)CCS | inactive | 
37 | OCC(F)(F)C(F)(F)C(F)(F)F | inactive | 
38 | C=CC(F)(F)C(F)(F)C(F)(F)C(F)(F)C(F)(F)C(F)(F)C(F)(F)C(F)(F)F | inactive | 
39 | FC(F)(I)C(F)(F)C(F)(F)C(F)(F)I | inactive | 
